Source: PubChem (Broad Institute)
Only some compounds are listed: those with a hit (about 2.1% of all), similar ones and a draw of the others.
ERAP1 HTS inh = inhibitors of human ERAP1 aminopeptidase; Q9NZ08; recombinant ERAP1, Leu-AMC fluorescence, 60 min; inhibition, % at 10.7 µM; hit rate 0.15% among 340,000;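 active = mean replicate inhibition of at least 30%, or all replicates individually reaching that 30% level; inactive = mean below 30% and not every replicate reaching it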;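 also: 0% = neutral control wells and 100% = L-leucinethiol positive control wells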
Target sequence (Q9NZ08 whole entry, looked up): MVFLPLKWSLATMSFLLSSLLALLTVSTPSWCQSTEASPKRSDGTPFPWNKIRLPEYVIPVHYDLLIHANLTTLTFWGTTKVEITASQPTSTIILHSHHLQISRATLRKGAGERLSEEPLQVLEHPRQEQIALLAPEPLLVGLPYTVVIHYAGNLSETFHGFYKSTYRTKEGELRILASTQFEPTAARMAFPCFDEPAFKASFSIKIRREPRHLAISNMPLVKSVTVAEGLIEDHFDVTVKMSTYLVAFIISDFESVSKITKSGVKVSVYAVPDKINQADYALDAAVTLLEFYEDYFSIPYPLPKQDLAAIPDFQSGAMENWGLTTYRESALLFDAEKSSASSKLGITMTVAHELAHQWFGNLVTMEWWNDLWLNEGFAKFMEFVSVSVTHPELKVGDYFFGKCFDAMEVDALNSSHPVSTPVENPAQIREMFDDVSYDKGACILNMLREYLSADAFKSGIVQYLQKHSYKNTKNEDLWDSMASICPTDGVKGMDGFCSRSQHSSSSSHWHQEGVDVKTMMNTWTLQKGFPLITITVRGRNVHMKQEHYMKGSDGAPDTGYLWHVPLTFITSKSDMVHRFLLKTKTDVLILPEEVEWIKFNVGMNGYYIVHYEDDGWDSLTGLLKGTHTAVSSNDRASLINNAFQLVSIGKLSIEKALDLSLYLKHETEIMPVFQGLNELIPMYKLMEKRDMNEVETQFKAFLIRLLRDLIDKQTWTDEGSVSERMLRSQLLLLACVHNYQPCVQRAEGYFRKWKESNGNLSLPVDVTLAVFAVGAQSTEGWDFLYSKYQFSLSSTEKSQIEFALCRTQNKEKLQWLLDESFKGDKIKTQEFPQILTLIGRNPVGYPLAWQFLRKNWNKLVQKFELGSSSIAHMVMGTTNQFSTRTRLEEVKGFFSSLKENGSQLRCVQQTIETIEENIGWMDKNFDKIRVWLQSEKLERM
PvdQ acylase = P. aeruginosa PvdQ acylase inhibition; purified PvdQ acylase, fluorescence plate reader; inhibition, % at 10 µM; hit rate 0.063% among 340,000; in the data active = inhibition above about 30%, passing the limit was not always enough;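 also: 0% = vehicle neutral wells and 100% = reference inhibitor wells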
ARNT-TACC3 inh = ARNT/TACC3 interaction disruption; Q9Y6A5; AlphaScreen His-ARNT PAS-B/GST-TACC3 binding, luminescence; TACC3 fragment carries E629A point mutation; inhibition, % at 9.99 µM; hit rate 0.66% among 390,000;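 active = mean inhibition of replicates at least 50% and at least half of replicates each reaching 50%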;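 also: 0% = complete ARNT plus TACC3 wells and 100% = ARNT alone without TACC3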
rRNA inh HTS = selective bacterial rRNA inhibition in E. coli | E. coli WT GFP vs humanized-ribosome RFP mutants, fluorescence, 24 h; hits give low values; DMSO median 0, no signal -100 | GFP signal change (wild-type ribosome), % (test concentration not listed) | hit rate 1.6% among 350,000;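 active = significant combined selectivity score with lowered wild-type GFP, culture density cut under 30%, mutant RFP and density less affected; inactive = any of these conditions unmet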
F508del corr = correctors of CFTR F508del function in bronchial epithelial cells; hit rate 0.36% among 350,000; activity (quench increase), % at 7.58 µM; CFBE cells, YFP halide quenching; stimulated with forskolin plus potentiator P3; % fluorescence drop versus neutral controls;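 active = mean added fluorescence quench of at least 8% versus neutral control, with both replicates also reaching 8%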;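 also: cells transiently co-express mutant CFTR-F508del with the halide-sensitive YFP; corrector assay measuring rescue of mutant channel to the surface after 24 h compound exposure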
The depositor's hits bear a star; . = no result shown.

SMILES	ERAP1 HTS inh	PvdQ acylase	ARNT-TACC3 inh	rRNA inh HTS	F508del corr
COc1ccc(-c2csc(Nc3ccc(S(=O)(=O)Nc4cc(OC)nc(OC)n4)cc3)n2)cc1	.	1.2	3.9	.	.
CCCCNC(=O)c1ccc(CS(=O)(=O)c2cccc(C(F)(F)F)c2)o1	.	-13.1	-5.0	.	.
COC(=O)c1c(C)[nH]c(C(=O)OCC(=O)c2ccc(C)s2)c1C	1.1	-7.2	-8.3	-19.9*	-3.3
CCN1CCN(c2ccc(S(=O)(=O)N3CCCCC3)cc2NC(=O)c2cccc(F)c2)CC1	2.1	1.2	4.5	-4.4	-0.2
O=C(c1cnccn1)N1CCc2c([nH]c3ccccc23)C1c1cccc(Cl)c1 (stereo not given)	-2.9	-16.6	.	-29.9	-1.2
Cn1nc(-c2ccccc2)c(CN2CCN(c3ncccn3)CC2)c1Cl	-1.5	-1.9	1.7	-34.1*	-0.7
COc1cc2c(cc1OC)CN(C1CCCN(Cc3cc(Cl)ccc3O)C1)CC2 (stereo not given)	-4.7	10.7	17.1	-28.1*	4.5
COc1nc(-c2ccccc2)cc(-c2ccc3c(c2)OCO3)c1C#N	2.0	-16.4	-2.9	9.7	17.3*
S=C(NCCCn1ccnc1)Nc1ccc(Cl)cc1Cl	2.6	-2.2	6.8	-22.6*	-1.3
CCOC(=O)N1CCN(C(=O)c2cc3c(-c4cccc(OC)c4)nn(C)c3s2)CC1	1.8	-3.6	1.2	-28.6*	-1.3
C=CCN(c1ccccc1OC)S(=O)(=O)c1cccc(C(=O)OCC(=O)c2c(N)n(C)c(=O)n(C)c2=O)c1	-1.3	-9.5	-2.5	-18.6*	-0.2
CCOC(=O)c1sc(-c2ccc(Br)cc2)cc1N	-1.6	-10.7	0.6	-33.8*	-0.8
NC(=O)C1Cc2ccccc2CN1C(=O)c1cc(C2CC2)nn1-c1ccccc1 (stereo not given)	0.1	-14.2	1.2	-20.6*	7.4
C[C@H](CO)N1C[C@H](C)[C@H](CN(C)Cc2ccccc2)Oc2c(NS(=O)(=O)c3ccccc3)cccc2C1=O	-0.3	.	.	0.1	1.2
Cn1cccc1/C=C1\SC(=Nc2ccccc2)NC1=O	5.1	-14.4	2.8	1.8	14.5*
COc1ccc(CN(C)C[C@@H]2OCCCC[C@H](C)Oc3ccc(NC(=O)NC4CCCCC4)cc3C(=O)N([C@H](C)CO)C[C@H]2C)cc1	-0.4	.	7.4	-1.0	-2.5
Cc1ccccc1NC(=O)/C(C#N)=C\c1cc(C)n(-c2ccc(C(=O)O)cc2)c1C	15.0	-6.8	5.2	-22.9*	0.8
Cc1cccc(N/C=C(\[N+](=O)[O-])S(=O)(=O)c2ccccc2)c1	-0.4	-13.2	-7.4	-5.3	1.6
C#CC[N+](C)(C)CC#Cc1ccccc1	1.3	1.4	-1.3	20.9	1.9
CCOC(=O)C1C(=O)C=C(c2cccs2)CC1c1ccccc1 (stereo not given)	-1.0	0.4	5.9	-28.4*	.
O=C(NCCc1c[nH]c2ccccc12)/C(=C/c1cccnc1)NC(=O)c1ccccc1	-7.1	7.6	0.5	-0.6	-6.2
O=S(=O)(c1ccccc1)N(CC1CO1)c1cc(Cl)ccc1Cl (stereo not given)	0.1	-23.8	.	-22.8	1.1
C[C@@H]1CCCCO[C@@H](CN(C)S(=O)(=O)c2ccc(Cl)cc2)[C@H](C)CN([C@H](C)CO)C(=O)c2cc(NC(=O)CCCN(C)C)ccc2O1	-0.3	.	9.6	-0.8	-1.9
C#CCn1c(=NC(=O)c2cccs2)sc2cccc(OCC)c21	6.6	-2.7	1.1	-0.9	-1.5
CO[C@@H]1CN(C)C(=O)c2ccc(NC(C)=O)cc2OC[C@H](C)N(Cc2ccccn2)C[C@@H]1C	-3.4	.	1.4	1.4	-0.4
SMILES	ERAP1 HTS inh	PvdQ acylase	ARNT-TACC3 inh	rRNA inh HTS	F508del corr
COc1ccc(NC(=O)N[C@@H]2CC[C@H](CCn3cc(C4(O)CCCC4)nn3)O[C@H]2CO)cc1	2.2	.	3.4	-2.5	4.0
COc1ccc(CN(C)C[C@H]2OCCCC[C@@H](C)Oc3ccc(NC(=O)NC4CCCCC4)cc3C(=O)N([C@H](C)CO)C[C@@H]2C)cc1	0.0	.	-4.6	4.1	-1.7
Nc1nc(N)c(Cc2ccc(Cl)cc2Cl)c(N)n1	9.2	-14.7	-14.3	-28.6*	-1.3
Nc1ccn(C2OC(CO)C(O)C2O)c(=O)n1 (stereo not given)	0.4	.	.	.	9.7*
COc1cccc(NC2=C(NCCO)C(=O)c3ccccc3C2=O)c1	0.9	5.2	47.4*	-18.0	1.6
C[C@@H]1CCCCO[C@H](CN(C)CC2CCCCC2)[C@H](C)CN([C@@H](C)CO)C(=O)c2cc(NC(=O)c3ccncc3)ccc2O1	-1.0	.	3.5	-3.6	0.6
CCOC(=O)C1(Cc2ccccc2Cl)CCN(Cc2csc(C(C)=O)c2)CC1	1.0	-5.7	-19.6	-22.8*	1.9
O=C(Cc1ccccc1)N1CCCC(c2nc(-c3ccc(S(=O)(=O)N4CCCC4)cc3)no2)C1 (stereo not given)	4.4	-9.4	1.6	-25.5*	-2.4
Cc1cccc(C)c1NC(=O)CSc1nnc(-c2ccco2)c(-c2ccco2)n1	.	-8.1	57.4*	.	.
O=C(CN1C(=O)C2C3C=CC(C4CC34)C2C1=O)Oc1ccccc1 (stereo not given)	-3.0	33.6*	-12.9	1.7	1.4
COc1ccc(C2c3ccsc3CCN2C(C)=O)cc1 (stereo not given)	0.8	-4.2	-2.2	-2.2	0.7
O=C(NCCCn1ccnc1)Nc1ccc(Cl)cc1	.	-12.5	3.8	.	.
COc1ccccc1NS(=O)(=O)c1cc(NC(=O)CCC(=O)c2cccs2)ccc1Cl	-1.5	-3.9	-0.6	-15.8	0.5
COc1cccc(S(=O)(=O)N[C@@H]2C=C[C@H](CC(=O)NC3Cc4ccccc4C3)O[C@H]2CO)c1	-2.8	.	-6.0	-7.5	-0.9
COc1ccc(C(=O)c2ccc(N(C)C)cc2)c(OC)c1	3.1	0.3	3.0	-8.3	11.2*
O=S1(=O)c2ccc(Br)cc2N2CCC[C@H]2CN1Cc1ccccc1	.	0.6	-2.2	-2.4	9.5*
CCCN1C[C@@H](C)[C@@H](OC)CN(C)C(=O)c2cc(NC(=O)NC3CCCC3)ccc2OC[C@@H]1C	-0.5	.	.	5.6	1.1
N=c1c2c(n(Cc3ccccc3)c3c1CCC3)CCC2	.	4.4	-2.2	.	.
CCC1=NN(C(=O)c2ccc(Br)cc2)C(O)(c2ccc(C)cc2)C1 (stereo not given)	-1.3	-5.3	-0.4	-30.2*	.
C[C@@H]1CN([C@H](C)CO)S(=O)(=O)c2ccc(C#C[C@@H](C)O)cc2O[C@H]1CN(C)CC1CCCC1	17.4	.	-4.5	-2.4	-1.8
CCOC(=O)[C@]12CCCC=C1N(Cc1ccccc1)C(=O)[C@H](CC(=O)NCc1cccc(C(F)(F)F)c1)C2	-3.9	.	.	-8.9	-0.4
COc1cccc(CN2CCN(C(=O)c3cc(-c4cccnc4)nc4ccc(C)cc34)CC2)c1	-2.3	-13.9	4.9	-27.4*	1.4
CCOC(=O)C(=N/O)/C(C)=N/NC(=O)C(=O)Nc1ccc(Cl)cc1	3.5	-20.5	0.9	-20.4*	-1.3
O=C(O)c1cc(=S)nc[nH]1	19.8	-0.9	73.1*	27.1	4.4
